Assay outcomes deposited in PubChem BioAssay by Broad Institute.
This excerpt belongs to a sample that is enriched for hits.
U2OS ROS induce: raises reactive oxygen species in U2OS cancer cells | U2OS ROS induction, H2DCF-DA fluorescence | ROS induction (% of piperlongumine), % at 10 µM | actives 2% (n = 46,000); in the data active means ROS induction above about 79%, passing the limit was not always enough;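 further: 0% = DMSO vehicle median and 100% = reference compound median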
Numbers without * were called inactive.

SMILES	U2OS ROS induce
CCCN1CC=C2C(C#N)=C(N)C(C#N)(C#N)C3(C(=O)Nc4ccccc43)C2C1 (stereo unspecified)	38
C[C@H]1CN([C@@H](C)CO)C(=O)c2cccc(N(C)C)c2O[C@H]1CN(C)S(C)(=O)=O	1
COc1ccc(NC(=O)N(C)C[C@@H]2Oc3ncc(-c4cccc(C(F)(F)F)c4)cc3C(=O)N([C@H](C)CO)C[C@@H]2C)cc1	32
C[C@@H]1CCCCO[C@@H](CN(C)S(=O)(=O)c2ccccc2)[C@@H](C)CN([C@H](C)CO)C(=O)c2cc(NS(=O)(=O)c3ccccc3)ccc2O1	57
O=c1c2ccccc2nc(SCc2cccc(F)c2)n1CC1CCCO1 (stereo unspecified)	20
COc1ccc(S(=O)(=O)N(C)CC(=O)Nc2ccccc2OC)cc1Cl	-11
Cc1ccc(NC(=O)Cn2cnc3sc(C(=O)Nc4ccccc4)c(C)c3c2=O)cc1	-2
COc1ccc(NC(=O)N(C)C[C@H]2Oc3c(NC(=O)Nc4c(C)noc4C)cccc3C(=O)N([C@H](C)CO)C[C@H]2C)cc1	-2
CC1CCc2sc3ncnc(NCCN4CCOCC4)c3c2C1 (stereo unspecified)	80*
COc1ccc(S(=O)(=O)Nc2cccc3c2O[C@@H](CN(C)Cc2ccc(Cl)c(Cl)c2)[C@@H](C)CN([C@H](C)CO)C3=O)cc1	6
C[C@H](CO)N1C[C@H](C)[C@H](CN(C)C(=O)Nc2ccc(F)cc2)Oc2ncc(C#Cc3ccc(C(F)(F)F)cc3)cc2C1=O	49
CNC[C@@H]1Oc2ccc(NC(=O)Cn3cnnn3)cc2C(=O)N([C@H](C)CO)C[C@H]1C	-5
COC(=O)COc1cccc(NC(=O)c2ccc(Br)cc2)c1	20
O=c1oc2ccccc2n1CCn1c2ccccc2c2nc3ccccc3nc21	33
C[C@H](CO)N1C[C@H](C)[C@@H](CN(C)S(=O)(=O)c2ccc(Oc3ccccc3)nc2)OCc2cnnn2CCCC1=O	2
CC1CCCCN1S(=O)(=O)c1ccc(C(=O)Nc2cccc(-c3nc4ccccc4[nH]3)c2)cc1 (stereo unspecified)	204*
O=C(NO)c1cccc(C(=O)N/N=C/c2cccnc2)c1	-18
C=CCNC(=O)[C@H]1[C@@H]2C(=O)O[C@@H](c3ccccc3)[C@@H](c3ccccc3)N2[C@@H](c2ccccc2OCCO)[C@]12C(=O)Nc1ccc(C#Cc3ccc(OC)cc3)cc12	14
COc1ccc(CN(C)C[C@H]2Oc3ccc(NC(=O)C4CCCCC4)cc3C(=O)N([C@@H](C)CO)C[C@@H]2C)cc1	-10
Cc1cc2nc(SCc3ccccc3C#N)[nH]c2cc1C	127*
C=CCN1C(=O)[C@@]2(O[C@@H](CCO)[C@H]([Si](C)(C)c3ccc(OC)cc3)[C@H]2C)c2cc(N3CCOC3=O)ccc21	19
C=CCNC(=O)[C@@H]1[C@H]2C(=O)O[C@H](c3ccccc3)[C@H](c3ccccc3)N2[C@H](c2ccccc2OCCO)[C@@]12C(=O)Nc1ccc(C#CCC(C(=O)OC)C(=O)OC)cc12	192*
COc1ccc(S(=O)(=O)Nc2cccc3c2O[C@@H](CN(C)C(=O)Nc2c(C)noc2C)[C@@H](C)CN([C@@H](C)CO)C3=O)cc1	-8
C[C@@H]1CCCCO[C@H](CN(C)C(=O)c2ccccc2)[C@@H](C)CN([C@H](C)CO)C(=O)c2cc(NS(=O)(=O)c3ccccc3)ccc2O1	-4
CCOC(=O)c1sc(SCc2c(Cl)cccc2Cl)c(S(=O)(=O)C(C)C)c1N	8
SMILES	U2OS ROS induce
C[C@H](CO)N1C[C@H](C)[C@H](CN(C)Cc2ccc(Cl)c(Cl)c2)Oc2ccc(NS(=O)(=O)c3cccs3)cc2C1=O	17
CC(C)NC(=O)Nc1ccc2c(c1)CC(=O)N([C@@H](C)CO)C[C@@H](C)[C@@H](CN(C)C(=O)Nc1ccc3c(c1)OCO3)O2	111*
C[C@@H]1CN([C@@H](C)CO)C(=O)Cc2cc(NC(=O)C3CC3)ccc2O[C@@H]1CN(C)CC1CC1	18
C[C@@H]1CN([C@@H](C)CO)C(=O)c2cc(NC(=O)Nc3ccccc3)ccc2O[C@H]1CN(C)Cc1ccc(C(=O)O)cc1	-2
C[C@H](CO)N1C[C@H](C)[C@@H](CN(C)C(=O)Nc2ccccc2)Oc2ccc(NS(=O)(=O)c3ccccc3)cc2C1=O	2
C[C@H](CO)N1C[C@H](C)[C@H](CN(C)C(=O)Nc2ccc(F)cc2)Oc2ncc(-c3cccc(F)c3)cc2C1=O	75
O=C(N/N=C/c1ccc(F)cc1)c1ccccn1	-4
CC(=O)c1ccc(NC(=O)CCn2cnc3ccccc3c2=O)cc1	60
